Data on 27 compounds can be found in the supplement of paper PMC7695840.

In assay [1] the test system is Staphylococcus aureus MW2 delta-mecA (mecA-). In words: normalized GFP fluorescence (growth of mecA- strain) (fraction of control range); higher = more growth of mecA- strain. Conditions: compound concentration: 150 uM; cefoxitin: subinhibitory; fluorescent label: GFP. An outline of the steps:
(§1)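 Pre-induced S. aureus MW2 mecA+ (DsRed) and ΔmecA (GFP) cells were mixed 1:1 in LB with a daily-set subinhibitory cefoxitin dose. They were dispensed at 5 µL/well onto 150 μM compound (1.5% DMSO) in 1536-well plates, single replicate. Growth was 20 h at 37 °C, 90% humidity, unshaken, and DsRed (540/590) and GFP (485/520) were then read. Each channel was scaled per plate between the medians of the single-strain controls. Plates with high No Treatment ratios and rows with DsRed/GFP >10 were excluded.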

For assay [2], the system named is Staphylococcus aureus MW2 (mecA+). Description: normalized DsRed fluorescence (growth of mecA+ strain) (fraction of control range); higher = more growth of mecA+ strain. Conditions: compound concentration: 150 uM; cefoxitin: subinhibitory; fluorescent label: DsRed. An outline of the steps:
as §1

Where a name gives a salt, the structure may show the parent alone.

For the compound `NNc1nncc2ccccc12`, the “normalized GFP fluorescence” value in assay [1] turned out to be 0.383. The “normalized DsRed fluorescence” value in assay [2] came out at 0.694.
The matching figures for `CC1=C(/C=C/C(C)=C/C=C/C(C)=C\C(=O)O)C(C)(C)CCC1`: 0.0602 and 0.671.
Taken in the same sequence, the figures for `NCC(=O)CCC(=O)O` were 0.315 and 1.12.
For the compound `Cn1c(=O)c2c(ncn2CC2OCCO2)n(C)c1=O`, in assay [1], the “normalized GFP fluorescence” value is 0.29. Moreover, the “normalized DsRed fluorescence” value in assay [2] stood at 1.05.
Taken in the same sequence, the figures for `CC(=O)OCC(=O)[C@@]1(O)CC[C@H]2[C@@H]3CCC4=CC(=O)CC[C@]4(C)[C@@]3(F)[C@@H](O)C[C@@]21C` were 0.287 and 0.642.
The matching figures for `Cc1cc(=O)[nH]c(=S)[nH]1`: 0.707 and 0.716.
Taken in the same sequence, the figures for `CCCCCCNC(=O)n1cc(F)c(=O)[nH]c1=O` [Carmofur] were 0.605 and 0.452.
On to `Cc1ccnc(NS(=O)(=O)c2ccc(N)cc2)n1`, for which the “normalized GFP fluorescence” value in assay [1] came to 0.459. In addition, the “normalized DsRed fluorescence” value in assay [2] stood at 0.528.
The matching figures for `CCN(CC)CCOC(=O)c1ccc(N)cc1`: 0.335 and 0.634.
The matching figures for `COc1ccccc1OCC(O)CN1CCN(CC(=O)Nc2c(C)cccc2C)CC1` (centres undefined): 0.863 and 0.62.
The matching figures for `COc1cc2nc(N(C)CCCNC(=O)C3CCCO3)nc(N)c2cc1OC` (centres undefined): 0.343 and 0.686.
On to `Nc1ccc(S(=O)(=O)c2ccc(N)cc2)cc1`, for which the “normalized GFP fluorescence” value in assay [1] came out at 0.296. Also, the “normalized DsRed fluorescence” value in assay [2] was 0.89.
Taken in the same sequence, the figures for `Cc1cccc(C)c1OCC(C)N` (centres undefined) were 0.344 and 1.02.
Taken in the same sequence, the figures for `COc1ccc(CNc2nc(N3CCC[C@H]3CO)ncc2C(=O)NCc2ncccn2)cc1Cl` [Avanafil] were 0.53 and 0.718.
Taken in the same sequence, the figures for `CC(=O)[C@H]1CC[C@H]2[C@@H]3C[C@H](C)C4=CC(=O)CC[C@]4(C)[C@H]3[C@@H](O)C[C@]12C` were 0.258 and 0.378.
Regarding `Clc1ccc(COC(Cn2ccnc2)c2ccc(Cl)cc2Cl)cc1` (centres undefined) [Econazole nitrate (Spectazole)], the “normalized GFP fluorescence” value in assay [1] was -0.00195. Moreover, in assay [2], the “normalized DsRed fluorescence” value came out at 0.01.
Taken in the same sequence, the figures for `O=C(CCCN1CCC(O)(c2ccc(Cl)cc2)CC1)c1ccc(F)cc1` were 0.45 and 1.19.
The matching figures for `CN(C)CCN(Cc1cccs1)c1ccccn1`: 0.185 and 0.778.
The matching figures for `CN(C)CCCN1c2ccccc2CCc2ccccc21`: 0.0133 and 1.83.
`CC(C)(C)NC[C@H](O)COc1ccccc1C1CCCC1`: the “normalized GFP fluorescence” value in assay [1] stood at 0.435. Moreover, the “normalized DsRed fluorescence” value in assay [2] is 0.586.
The matching figures for `O=C(O)COCCN1CCN(C(c2ccccc2)c2ccc(Cl)cc2)CC1` (centres undefined): 0.0457 and 0.556.
The matching figures for `N#C[C@@H]1CCCN1C(=O)CNC12CC3CC(CC(O)(C3)C1)C2` [Vildagliptin (LAF-237)]: 0.68 and 0.519.
The matching figures for `NC(=O)N/N=C/c1ccc([N+](=O)[O-])o1` [Nitrofurazone (Nitrofural)]: 0.0137 and 0.0574.
In the case of `Cc1cc2c(cc1CC(=O)c1sccc1S(=O)(=O)Nc1onc(C)c1Cl)OCO2`, the “normalized GFP fluorescence” value in assay [1] is 0.251. Besides, in assay [2], the “normalized DsRed fluorescence” value was 0.293.
Regarding `OC(CCN1CCCCC1)(c1ccccc1)C1CC2C=CC1C2` (centres undefined) [Biperiden hydrochloride], the “normalized GFP fluorescence” value in assay [1] was found to be 0.119. Besides, the “normalized DsRed fluorescence” value in assay [2] worked out at 0.714.
The matching figures for `COc1c2occc2cc2ccc(=O)oc12`: 0.476 and 0.402.
Taken in the same sequence, the figures for `CN(C)CCCOc1nn(Cc2ccccc2)c2ccccc12` were 0.19 and 1.11.
